Results filed as inconclusive are left out. A number with no mark means an inactive call. Calls of active or inactive are those of the source. Calls come from the whole dose curve. Square brackets hold non-standard residues; d marks the D form. Peptide text beside a SMILES is read from it. ξ: configuration not given here. d(hArg(Et2)) = CCN=C(NCC)NCCCC[C@@H](N)C(=O)O; hArg(Et2) = CCN=C(NCC)NCCCC[C@H](N)C(=O)O; Phe(4-Cl) = N[C@@H](Cc1ccc(Cl)cc1)C(=O)O; ξ2Nal = NC(Cc1ccc2ccccc2c1)C(=O)O; 3Pal = N[C@@H](Cc1cccnc1)C(=O)O; ξP = O=C(O)C1CCCN1
test: Confirmatory qHTS to identify inhibitors of SARS-CoV-2 cell entry (AID 1645844); settings: SARS-CoV-2 pseudotyped particle cell entry, luciferase; series mostly up to 57.2 µM; activity, negative = inhibition: at the top concentration; note: nearly all actives have a fitted effect of over 45% in size
From the text: Assay Provider: Wei Zheng, Ph.D.
National Center for Advancing Translational Sciences, National Institute of Health, Rockville, MD.
SARS-CoV-2 spike protein, within the viral envelope, mediates viral attachment and infection of host cells. The SARS-CoV-2 spike protein specifically binds to the host receptor ACE2 (Angiotensin-converting enzyme 2). This interaction promotes endocytosis of the viral particle, additional events lead to viral-host cell membrane fusion and release of the viral contents, allowing viral replication.
While SARS-CoV-2 requires BSL-3 facilities for live virus work, pseudotyped partices (PP) that incorporate SARS-CoV-2 spike proteins without replication elements could facilitate studies on viral entry mechanisms in a BSL-2 setting. This PP cell entry assay could also enable screening of small molecule compound libraries in BSL-2 setting to identify inhibitors of SARS-CoV-2 cell entry.
SEQUENCE No. (e.g., 1, 2, 3, etc.); […] (e.g., Cells, Incubation, Reagent, etc.); VALUE and DESCRIPTION.
1. Cells. Seed 1500 HEK293-ACE2 cells (Expi293F with stable expression of human ACE2) in 2 uL/well media (DMEM, 10% FBS, 1x L-glutamine, 1x Pen/Strep, 1 ug/ml puromycin) in white 1536-well assay plates (Greiner #782073).
2. Incubation. Incubate at 37C with 5% CO2 overnight (~16 h).
3. Compounds. Dispense 23 nL/well compounds in DMSO via pin transfer.
4. Incubation. Incubate for 1 hr at 37C 5% CO2.
5. Reagent. Dispense 2 uL/well of SARS-CoV-2-S pseudotyped particles (PP). [a] PPs are produced with murine leukemia virus pseudotyping). [b] SARS-CoV-2-S is Wuhan-Hu-1 sequence (BEI #NR-52420) with C-terminal 19 amino acid truncation.
6. Centrifugation. […]
7. Incubation. Incubate at for 48 hr at 37C 5% CO2
8. Centrifugation. Remove supernatant with gentle centrifugation using a Blue Washer (BlueCat Bio).
9. Reagent. Dispense 4 uL/well of Bright-Glo Luciferase detection reagent (Promega #E2620).
10. Incubation. Incubate for 5 min at room temperature.
11. Detection. Read luminescence signal (Viewlux plate reader, PerkinElmer). Data was normalized with wells containing SARS-CoV-2-S PP as 100%, and wells containing bald PP (no fusion protein) as 0%.
% is set by controls: 0 for no effect and ±100 for the full control effect; potency is the fitted concentration of half-maximal effect.

Row | SMILES | Potency | activity, negative = inhibition
1 | CCNC(=NCCCC[C@H](NC(=O)[C@H](CC(C)C)NC(=O)[C@@H](CCCCN=C(NCC)NCC)NC(=O)[C@@H](Cc1ccc(O)cc1)NC(=O)[C@@H](CO)NC(=O)[C@H](Cc1cccnc1)NC(=O)[C@H](Cc1ccc(Cl)cc1)NC(=O)C(Cc1ccc2ccccc2c1)NC(C)=O)C(=O)N1CCCC1C(=O)N[C@H](C)C(N)=O)NCC (stereo not given in full) (Ac-[ξ2Nal][Phe(4-Cl)][3Pal][dS][dY][d(hArg(Et2))]L[hArg(Et2)][ξP][dA]-NH2) | 1210 nM (active) | –
2 | CO[C@H]1C[C@H](O[C@@H]2[C@H](C)O[C@H](O[C@@H]3/C(C)=C/C[C@@H]4C[C@@H](C[C@]5(C=C[C@H](C)[C@@H](C6CCCCC6)O5)O4)OC(=O)[C@@H]4C=C(C)C(O)[C@H]5OC/C(=C\C=C\[C@@H]3C)[C@]54O)C[C@@H]2OC)O[C@@H](C)[C@@H]1O (stereo not given in full) | 2710 nM (active) | –
3 | O=C(Nc1cc(Oc2cc(F)c(NC(=O)C3(C(=O)Nc4ccc(F)cc4)CC3)cc2F)ccn1)C1CC1 | 21500 nM (active) | –
4 | C[C@H]1COCCN1c1cc(C2(S(=O)(=O)C3CC3)CC2)nc(-c2ccc(NC(=S)NCCO)cc2)n1 | 764 nM (active) | –
5 | CO[C@@H]1[C@H](C)OC(O[C@H]2CC(Oc3cc4cc5c(c(O)c4c(O)c3C)C(=O)[C@@H](OC3C[C@@H](OC4C[C@H](OC6C[C@](C)(O)[C@@H](OC(C)=O)[C@H](C)O6)[C@@H](O)[C@H](C)O4)[C@H](O)[C@@H](C)O3)[C@H]([C@@H](OC)C(=O)[C@@H](O)[C@H](C)O)C5)O[C@@H](C)[C@H]2OC(C)=O)C[C@@H]1O (stereo not given in full) | 21.5 nM (active) | –
6 | CC(C)OC(=O)[C@H](C)N[P@](=O)(CO[C@H](C)Cn1cnc2c(N)ncnc21)Oc1ccccc1 | 10.8 nM (active) | –
7 | O=C(O)c1ccc(-c2c[nH]c3ncc(-c4ccccc4)cc23)cc1C1CCCC1 | 1360 nM (active) | –
8 | CC[C@H]1OC(=O)[C@H](C)[C@@H](O[C@H]2C[C@@](C)(OC)[C@@H](O)[C@H](C)O2)[C@H](C)[C@@H](O[C@@H]2O[C@H](C)C[C@H](N(C)C)[C@H]2O)[C@](C)(O)C[C@@H](C)CN(C)[C@H](C)[C@@H](O)[C@]1(C)O | 24100 nM (active) | –
9 | COc1ncc(Nc2ncc(C(C)N3CCN(S(C)(=O)=O)CC3)cc2-c2nc(C)nc(N)n2)cc1F (stereo not given) | 1520 nM (active) | –
10 | O=C(NCc1ccccc1)[C@H](Cc1ccccc1)NC(=O)[C@H]1O[C@@H]1C(=O)NCCc1ccc(O)cc1 | 1360 nM (active) | –
11 | COc1ccc(N(C)c2nc(C)nc3ccccc23)cc1 | 6810 nM (active) | –
12 | Cc1c[nH]c2ncnc(N3CCC(CN)(C(=O)Nc4cccc(OC(=O)N(C)C)c4)CC3)c12 | – | -10% [at 114 µM]
13 | CCOc1ccc2c(c1)C(C)=CC(C)(C)N2 | 31200 nM (active) | –
14 | COc1ccc(-c2ccc3c(N4CCOC[C@@H]4C)nc(N4CCOC[C@@H]4C)nc3n2)cc1CO | 681 nM (active) | –
15 | COC[C@H]1C[C@@H](c2ncc(-c3ccc4c(c3)COc3cc5c(ccc6[nH]c([C@@H]7CC[C@H](C)N7C(=O)[C@@H](NC(=O)OC)C(C)C)nc65)cc3-4)[nH]2)N(C(=O)[C@H](NC(=O)OC)c2ccccc2)C1 | 341 nM (active) | –
16 | CNC(=O)c1cccc(-c2ccc3c(N4CCOC[C@@H]4C)nc(N4CCOC[C@@H]4C)nc3n2)c1 | 2410 nM (active) | –
17 | CN1CC[C@H](CN2c3ccccc3Sc3ccccc32)C1 | 3410 nM (active) | –
18 | C=C1C/C(=C\C=C2/CCC[C@]3(C)[C@@H]([C@H](C)/C=C/C(C)C(C)C)CC[C@@H]23)[C@@H](O)C[C@@H]1O (stereo not given in full) | 541 nM (active) | –
19 | C[C@H]1[C@H](OC(=O)CCC(=O)O)O[C@@H]2O[C@@]3(C)CC[C@H]4[C@H](C)CC[C@@H]1[C@@]24OO3 | 1360 nM (active) | –
20 | C=C1C[C@@H]2CC[C@@]34C[C@H]5O[C@H]6[C@@H](O3)[C@H]3O[C@H](CC[C@@H]3O[C@H]6[C@H]5O4)CC(=O)C[C@@H]3[C@@H](OC)[C@@H](C[C@H](O)CN)O[C@H]3C[C@H]3O[C@@H](CC[C@@H]1O2)C[C@@H](C)C3=C | 221 nM (active) | –

Row | SMILES | Potency | activity, negative = inhibition
21 | CC(=O)c1ccc2c(c1)c1cc(C(C)=O)ccc1n2CCNC(C)C | 54.1 nM (active) | –
22 | CN1C(=O)[C@@H](NC(=O)c2cc(Cc3ccccc3)on2)COc2ccccc21 | – | 0%
23 | O=C1NC(=O)C(c2cnc3ccccn23)=C1c1cn2c3c(cc(F)cc13)CN(C(=O)N1CCCCC1)CC2 | 2150 nM (active) | –
24 | Nc1nc(-c2nn(Cc3ccccc3F)c3ncccc23)ncc1C1CC1 | 5410 nM (active) | –
25 | CO[C@H](C(=O)[C@@H](O)[C@@H](C)O)C1Cc2cc3cc(O[C@H]4C[C@@H](O[C@H]5C[C@@H](O)[C@H](O)[C@@H](C)O5)[C@@H](O)[C@@H](C)O4)c(C)c(O)c3c(O)c2C(=O)[C@H]1O[C@H]1C[C@@H](O[C@H]2C[C@@H](O[C@H]3C[C@](C)(O)[C@H](O)[C@@H](C)O3)[C@H](O)[C@@H](C)O2)[C@H](O)[C@@H](C)O1 (stereo not given in full) | 171 nM (active) | –
26 | CNCCCOc1cc(F)c(-c2c(Cl)nc3ncnn3c2N[C@@H](C)C(F)(F)F)c(F)c1 | 1210 nM (active) | –
27 | CC(C)OC(=O)CCC/C=C\C[C@@H]1[C@@H](/C=C/[C@@H](O)COc2cccc(C(F)(F)F)c2)[C@H](O)C[C@@H]1O | 21500 nM (active) | –
28 | CCN1CCN(Cc2ccc(Nc3ncc(F)c(-c4cc(F)c5nc(C)n(C(C)C)c5c4)n3)nc2)CC1 | 5410 nM (active) | –
29 | C=CC(=O)N1CCC(Oc2cc3c(Nc4ccc(Cl)c(Cl)c4F)ncnc3cc2OC)CC1 | 1360 nM (active) | –
30 | CS(=O)(=O)c1ccc(-c2cnc(NCc3ccco3)n3cnnc23)cc1 | 27100 nM (active) | –
31 | C[C@H]1[C@H](O)[C@@H](C)/C=C/C=C/CC/C=C/C=C/C=C/C=C/[C@H](O[C@@H]2O[C@H](C)[C@@H](O)[C@H](N)[C@@H]2O)C[C@@H]2O[C@](O)(C[C@@H](O)[C@H](O)CC[C@@H](O)C[C@@H](O)C[C@@H](O)CC(=O)O[C@H]1C)C[C@H](O)[C@H]2C(=O)O | 9610 nM (active) | –
32 | Cc1[nH]c2ccc(F)cc2c1-c1nc2c3cccnc3c3ncccc3c2[nH]1 | 555 nM (active) | –
33 | CN(C)CCN1C(=O)c2cccc3cc(NC(N)=O)cc(c23)C1=O | 9610 nM (active) | –
34 | Cc1c(N)nc([C@H](CC(N)=O)NC[C@@H](N)C(N)=O)nc1C(=O)N[C@H](C(=O)N[C@@H](C)[C@H](O)[C@@H](C)C(=O)N[C@@H](C(=O)NCCc1nc(-c2nc(C(=O)NCCC[S+](C)C)cs2)cs1)[C@@H](C)O)C(O[C@H]1O[C@H](CO)[C@H](O)[C@@H](O)[C@H]1O[C@H]1O[C@H](CO)[C@@H](O)[C@H](OC(N)=O)[C@@H]1O)c1cnc[nH]1 (stereo not given in full) | 34.1 nM (active) | –
35 | CCc1nc(C(N)=O)c(Nc2ccc(N3CCC(N4CCN(C)CC4)CC3)c(OC)c2)nc1NC1CCOCC1 | 3410 nM (active) | –
36 | Cc1c(-c2ccc(-c3ccccc3F)cc2)nc2ccc(F)cc2c1C(=O)O | 108 nM (active) | –
37 | Nc1ncc(C(=O)NC2CN(C(=O)C3CC3)C2)c2ccc(-c3cccc(F)c3)nc12 | 2710 nM (active) | –
38 | C=CC(=O)N1CC[C@@H](Oc2nc(Nc3ccc(N4CCC(N5CCN(C)CC5)CC4)cc3)c(C(N)=O)nc2CC)C1 | 2350 nM (active) | –
39 | CCc1cnn2c(NCc3ccc[n+]([O-])c3)cc(N3CCCC[C@H]3CCO)nc12 | 54.1 nM (active) | –
40 | [2H]C([2H])([2H])C(O)([C@@H](C)/C=C/[C@@H](C)[C@H]1CC[C@H]2/C(=C/C=C3C[C@@H](O)C[C@H](O)C3)CCC[C@]12C)C([2H])([2H])[2H] | 6810 nM (active) | –

— PubChem BioAssay (NCATS)
